# Laboratory results taken from PubChem BioAssay (NCI).
# Several values for one entry are separate records, joined by “and”; a condition that tells them apart may be missing. Equal entries are not always repeated. Compounds without any hit were thinned out: in the full panel of roughly 83,000, 20% have a hit.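 Note: values are percent growth. 100 is the growth of untreated cells, values between 100 and 0 indicate rising inhibition; between -100 and 0 indicates cell death.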 A number with no mark means an inactive call. Activity calls are given as the source filed them. The calls were made as follows: active = growth percent below 10; inactive = the rest.
# Assays:
# Experiment in all cases: NCI-60 one-dose screen, 48 h (100 = growth as untreated, 0 = no growth, -100 = all killed)
# [1] = tested on: MDA-MB-468 breast; settings: 10 µM unless noted
# [2] = tested on: NCI-H226 lung; settings: 10 µM
# [3] = tested on: NCI-H322M lung; settings: 10 µM
# [4] = tested on: HOP-62 NSCLC; settings: 10 µM
# [5] = tested on: NCI-H460 lung; settings: 10 µM
# [6] = tested on: NCI-H522 lung; settings: 10 µM
# [7] = tested on: A549/ATCC NSCLC; settings: 10 µM
# [8] = tested on: DU-145 prostate; settings: 10 µM
# [9] = tested on: K-562 leukemia; settings: 10 µM
# [10] = tested on: SF-539 CNS; settings: 10 µM
# [11] = tested on: M14 melanoma; settings: 10 µM
# [12] = tested on: HCT-15 colon; settings: 10 µM
# [13] = tested on: HT29 colon; settings: 10 µM
# [14] = tested on: SNB-19 CNS; settings: 10 µM
# [15] = tested on: U251 CNS; settings: 10 µM
# [16] = tested on: PC-3 prostate; settings: 10 µM
# [17] = tested on: LOX IMVI melanoma; settings: 10 µM
# [18] = tested on: MOLT-4 leukemia; settings: 10 µM
# [19] = tested on: SR leukemia; settings: 10 µM
# [20] = tested on: RPMI-8226 leukemia; settings: 10 µM
smiles,measurement,setting,value
CCOC(=O)c1cc(C(=O)c2cc(OC)c(OC)c(OC)c2)n2ncc3ccccc3c12,growth,[1],66%
Cc1ccc2c(c1)C(=O)/C(=C/c1c[nH]c3ccccc13)S2,growth,[2],40.8%
same,growth,[3],72.2%
same,growth,[4],47.4%
same,growth,[5],33.6%
same,growth,[6],11.2%
same,growth,[7],64.6%
same,growth,[8],78.2%
same,growth,[9],19%
same,growth,[10],48.1%
same,growth,[11],64.2%
same,growth,[12],29.5%
same,growth,[13],55.6%
same,growth,[14],27.3%
same,growth,[15],22.7%
same,growth,[16],23.7%
same,growth,[17],19.1%
same,growth,[18],32%
same,growth,[19],27.1%
same,growth,[20],32.3%
same,growth,[1],17.8%
CCN(CC)CCOc1ccc(/C(=C(\Cl)c2ccccc2)c2ccccc2)cc1,growth,[1],-60% (active) and -6.23% (active)
O=C(/C=C/C12c3ccccc3C(c3ccccc31)C1C(=O)NC(=O)C12)c1ccc(Cl)cc1Cl (stereo not drawn),growth,[1],23.8%
COc1cc(/C=C(/C)C[N+](=O)[O-])ccc1O,growth,[1],57.9%
O=C(CSc1nc2ccccc2c(=O)n1-c1ccc(Cl)cc1)N/N=C/c1ccc(N2CCCCC2)cc1,growth,[1],79.5%
COc1ccc(Cn2cc3c(c2-c2ccccc2)CCc2cncnc2-3)cc1,growth,[1],32.5%
O=S(=O)(Nc1cc(Sc2cccc3cccnc23)c(O)c2ccccc12)c1ccc(F)cc1,growth,[1],-46.6% (active)
C=C(C)[C@@H]1CC[C@]2(C)[C@H](CC=C3[C@@H]4CC(C)(C)CC[C@]4(C(N)=O)CC[C@]32C)[C@@]1(C)CCC#N,growth,[1],15.1%
COc1ccc2c(OCc3nnc4ccc(-c5ccccc5)nn34)ccnc2c1,growth,[1],97.2% [2.5 µM]
CSc1nnc(-c2sc3nnc(-c4ccccc4)c(-c4ccccc4)c3c2O)o1,growth,[1],78.9%
COc1ccc(/C=C/C(=O)c2ccc(Oc3ncnc4ccccc34)cc2)cc1OC,growth,[1],28.4%
COc1cc2c(cc1-c1c(C)noc1C)ncc1nc(C3CCOCC3)n([C@H](C)COC(F)F)c12,growth,[1],40%
COCCn1cc(-c2nc(-c3cc4cccnc4n3C)cs2)c2cc(OC)ccc21,growth,[1],-28% (active)
COc1ccc(C(=O)c2c(N)c(C#N)cn2-c2cccc(OC)c2)cc1,growth,[1],-3.17% (active)
CC1(C)CC2(C)CC(=O)C1C(C(=O)O)C2C(=O)O (stereo not drawn),growth,[1],114%
O=C1NC(=Nc2ccc(O)cc2)S/C1=C\c1cccc(Cl)c1,growth,[1],44.5%
COc1ccc(Cn2cc3c(c2-c2ccc(O)cc2)CCc2cnoc2-3)cc1,growth,[1],-3.26% (active)
COC(=O)CCC1=C(C)C(C)=N/C1=C\c1[nH]c(-c2ccc[nH]2)cc1OC,growth,[1],35%
O=C(NCc1cn(Cc2cccc(Oc3ccccc3)c2)nn1)c1cccnc1Nc1ccccc1,growth,[1],18.1%
N#CC1=C(N)Oc2ccc3ccccc3c2C1c1ccccc1Cl (stereo not drawn),growth,[1],31.1%
O=C(CC(NC(=O)OCc1ccccc1)C(=O)OCc1ccccc1)OCc1ccccc1 (stereo not drawn),growth,[1],112%
N#Cc1c(NC(=O)c2cccc(C(F)(F)F)c2)sc2c1CCC(=O)C2,growth,[1],-8.78% (active)
Clc1ccc(Cc2nc3ccccc3s2)cc1,growth,[1],104%
CC(C)c1ccc(Cc2cnc(NC(=O)c3cc(Br)cs3)s2)cc1,growth,[1],-4.52% (active)
COc1ccc(C2=C(CN)C(O)NC(=NCC(=O)c3ccc4ccccc4c3)N2)cc1 (stereo not drawn),growth,[1],118%
O=C(O)c1ccc(-n2c(=O)n(-c3cccc(C(F)(F)F)c3)c(=O)c3cc(-c4ccc(F)cc4F)ccc32)cc1,growth,[1],-4.52% (active)
Cc1cc(C(=O)Nc2cc(Nc3ncccc3-c3ncnc4nc[nH]c34)ccc2F)cc(C(F)(F)F)c1,growth,[1],93.6%
Cc1nc2sccn2c1-c1csc(Nc2cccc(Cl)c2C)n1,growth,[1],-13% (active)
Nc1nnc(-c2ccc3ccccc3c2O)o1,growth,[1],96.5%
COC(=O)[C@H](Cc1cn(C)cn1)NC(=O)[C@H](Cc1ccccc1)NC(=O)Nc1cc(C(F)(F)F)cc(C(F)(F)F)c1,growth,[1],-69.6% [100 µM] (active)
COc1cc2c(c(OC)c1OC)C(=O)CC(c1cccc(C(=O)Nc3ccc(C#N)cc3)c1)O2 (stereo not drawn),growth,[1],58.9%
c1ccc2c(c1)Sc1ccccc1S2,growth,[1],93.7%
CCOC(=O)n1cc(C2=C(c3cn(C)c4ccccc34)COC2=O)c2ccccc21,growth,[1],29.5%
OC(CC(c1ccccc1)c1cccc2ccccc12)(c1ccccc1)c1ccccc1 (stereo not drawn),growth,[1],86.3% and 84.5%
O=C1NC(=O)c2cc([N+](=O)[O-])cc3cccc1c23,growth,[1],91%
CCOC(=O)C(C)(c1ccccc1)c1ccccc1,growth,[1],109%
c1cnc2c(-c3nc4ccc5[nH]ncc5c4c4c3CCCC4)c[nH]c2c1,growth,[1],10.9%
CCCCCc1ccc(S(=O)(=O)Nc2cc(-c3csc(NC(=O)CN4CCN(C)CC4)n3)ccc2OC)cc1,growth,[1],35.2%
O=C1/C(=C/c2ccc([N+](=O)[O-])o2)Oc2ccc(Cl)cc21,growth,[1],-34.5% (active)
COc1ccc(C(=O)C2=CC(=O)C(=O)C2)cc1OC,growth,[1],108%
O=C(Nc1ccc(Cl)cc1)c1cc2ccccc2cc1OP(=O)(O)O,growth,[1],71.3%
COc1ccc(C(=O)Nc2ncc(Cc3ccccc3Cl)s2)cc1,growth,[1],24.7%
CC(=O)c1cc(C(=O)c2ccc3c(c2)Sc2ccccc2N3)c2c(C)cc(C)cn12,growth,[1],14%
